The compounds below were run against Fibroblast growth factor 2 (Homo sapiens) (UniProt P09038) (assay: FGF2 binders on small-molecule microarrays, primary screen, biochemical, small-molecule microarray, 635/667 nm fluorescence (AID 1133)). Settings: small-molecule microarray binding, FGF2, fluorescence 635/667; higher = more signal.
Sequence of Fibroblast growth factor 2 (Homo sapiens) (P09038 whole entry, looked up): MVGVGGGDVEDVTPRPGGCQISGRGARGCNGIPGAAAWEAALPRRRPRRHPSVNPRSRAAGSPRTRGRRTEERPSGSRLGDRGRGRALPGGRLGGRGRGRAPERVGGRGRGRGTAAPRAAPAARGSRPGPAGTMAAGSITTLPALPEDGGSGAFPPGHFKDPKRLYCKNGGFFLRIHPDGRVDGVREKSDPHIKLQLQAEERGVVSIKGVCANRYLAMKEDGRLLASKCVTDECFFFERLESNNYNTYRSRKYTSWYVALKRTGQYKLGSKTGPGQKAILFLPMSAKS

| SMILES | composite z-score |
| --- | --- |
| COCC#Cc1ccc([C@@H]2N[C@H](C(=O)O)CC[C@H]2C)cc1 | -0.0471 |
| C#CCCCON=C1[C@H]2CCn3c(=O)n([C@@H](CC)c4ccccc4)c(=O)n3[C@H]2[C@H](O)[C@@H]2O[C@H]12 | 0.639 |
| O=C1CCCC=C1C(O)C1CCCCC1 (stereo unspecified) | -0.297 |
| C[C@@H](c1ccccc1)N1C(=O)[C@H]2[C@H]3[C@H](O)[C@H](O)CC(=NOC[C@@H](O)COCc4ccco4)[C@H]3CC[C@H]2C1=O | 1.36 |
| CCOC(=O)[C@H](CC(C)C)NC(=O)CCC1CC(OC(=O)NCCc2ccc(F)cc2)CC2(CCCC(COC(=O)NCc3cccc4ccccc34)O2)O1 (stereo partly specified) | 0.634 |
| COC(=O)[C@H](C)NC(=O)CCC1CC(OC(=O)NCCc2ccc(F)cc2)CC2(CCCC(COC(=O)NCCc3ccccc3OC)O2)O1 (stereo partly specified) | 0.591 |
| CCOC(=O)CCN1C(=O)[C@H]2[C@H]3[C@H](O)[C@H](O)CC(=NOCC(C)C)[C@@H]3CC[C@H]2C1=O | 1.14 |
| CC[C@@H](c1ccccc1)n1c(=O)n2n(c1=O)[C@H]1[C@H](O)[C@@H]3O[C@@H]3C(=NOCc3ccccc3)[C@H]1CC2 | 0.373 |
| COc1ccc(O[C@H]2C=C[C@@H](c3ccccc3)O[C@@H]2CON=C(C)CCN2CCCc3nc(C)c(C)cc32)cc1 | 0.529 |
| COC(OC)[C@@H](C)[C@H](OC)[C@@H](C)[C@H](OC)c1ccccc1 | 0.142 |
| CC(CCN1CCc2nc(-c3ccccc3)c(-c3ccccc3)cc2C1)=NO[C@@H](C)c1cc(-c2c(C)cc(C)cc2C)no1 | -0.44 |
| CO[C@H]1COC(=O)CCC[C@H](C)[C@H](OC)COC(=O)CC=C[C@@H]1C | 1.13 |
| COC(=O)[C@H](CCSC)NC(=O)CC=C[C@@H](C)CO | 1.73 |
| C[C@H]1CC[C@@H](C(=O)O)N[C@@H]1c1cccc(N2CCCC2=O)c1 | 0.229 |
| C#CCCCON=C1C[C@@H](O)[C@@H](O)[C@@H]2[C@@H]3C(=O)N([C@@H](C)c4ccccc4)C(=O)[C@@H]3CC[C@@H]12 | -0.141 |
| COC(=O)[C@H](C)NC(=O)CCC1CC(OC(=O)NCc2ccc3c(c2)OCO3)CC2(CCCC(COC(=O)NCc3ccccc3)O2)O1 (stereo partly specified) | 0.718 |
| CCOC(=O)CCN1C(=O)[C@H]2[C@H]3[C@H](O)[C@H](O)CC(=NNC(=O)OCC)[C@H]3CC[C@H]2C1=O | 0.406 |
| CC(C)(C)N1C(=O)[C@H]2[C@@H]3C(=CC[C@H]2C1=O)C(=O)[C@H]1O[C@H]1[C@H]3O | -0.17 |

| SMILES | composite z-score |
| --- | --- |
| O=C1[C@H]2[C@H]3[C@H](O)[C@H](O)CC(=NO[C@@H]4O[C@H](CO)[C@@H](O)[C@H](O)[C@H]4O)[C@@H]3CC[C@H]2C(=O)N1C1CCCCC1 | 0.415 |
| COc1ccc(COC(=O)NN=C2C[C@@H](O)[C@@H](O)[C@@H]3[C@@H]4C(=O)N([C@@H](C)c5ccccc5)C(=O)[C@@H]4CC[C@@H]23)cc1 | 0.272 |
| COc1ccc(COC(=O)NN=C2C[C@@H](O)[C@@H](O)[C@@H]3[C@@H]4C(=O)N(Cc5ccccc5)C(=O)[C@@H]4CC[C@@H]23)cc1 | 0.164 |
| CC(C)[C@@H](OCc1ccccc1)[C@H](C)C=NO[C@@H](C)c1cn([C@H](CO)Cc2ccccc2)nn1 | 0.346 |
| CCOC(=O)[C@H](Cc1ccccc1)NC(=O)CCC1CC(OC(=O)NCc2ccc3c(c2)OCO3)CC2(CCCC(COC(=O)NCCOc3ccccc3)O2)O1 (stereo partly specified) | 0.776 |
| COC(=O)[C@H](C)NC(=O)CCC1CC(OC(=O)NCc2ccc3c(c2)OCO3)CC2(CCCC(COC(=O)NCCCN3CCCC3=O)O2)O1 (stereo partly specified) | 1.42 |
| O=C(NN=C1C[C@@H](O)[C@@H](O)[C@@H]2[C@@H]3C(=O)N(Cc4ccc5c(c4)OCO5)C(=O)[C@@H]3CC[C@@H]12)OCc1ccccc1 | -0.0806 |
| CCN1C(=O)[C@H]2[C@H]3[C@H](O)[C@H](O)CC(=NOCC[C@@H]4C=C[C@H](OC(C)=O)[C@@H](COC(C)=O)O4)[C@@H]3CC[C@H]2C1=O | 0.419 |
| COC(=O)[C@H](C)NC(=O)CCC1CC(OC(=O)NCc2ccc3c(c2)OCO3)CC2(CCCC(COC(=O)NCCC(C)C)O2)O1 (stereo partly specified) | 0.531 |
| CO[C@H]1COC(=O)CC=C[C@H](C)[C@H](OC)COC(=O)[C@@H](C)NC(=O)CC=C[C@@H]1C | 1.47 |
| O=C1C=C[C@@H](O)[C@@H]2[C@@H]3C(=O)N(Cc4ccccc4)C(=O)[C@@H]3CC[C@@H]12 | 0.484 |
| CCOC(=O)[C@H](Cc1ccccc1)NC(=O)CCC1CC(OC(=O)NCc2ccc3c(c2)OCO3)CC2(CCCC(COC(=O)NCCc3ccc(Cl)cc3)O2)O1 (stereo partly specified) | 0.303 |
| COc1ccc(-c2cnnc(CCCn3ccnc3-c3ccccc3)n2)cc1 | 0.475 |
| CCOC(=O)NN=C1C[C@@H](O)[C@@H](O)[C@@H]2[C@@H]3C(=O)N(c4ccc(F)cc4F)C(=O)[C@@H]3CC[C@H]12 | 0.577 |
| C#CCCCON=C1C[C@@H](O)[C@@H](O)[C@@H]2[C@@H]3C(=O)N(CC)C(=O)[C@@H]3CC[C@H]12 | -0.0374 |
| C[C@H]1CC[C@@H](C(=O)O)N[C@@H]1c1ccc(C#Cc2ccccc2)cc1 | 0.551 |
| COC(=O)[C@H](C)NC(=O)CCC1CC(OC(=O)NCc2cccc3ccccc23)CC2(CCCC(COC(=O)NCc3ccccc3)O2)O1 (stereo partly specified) | 0.846 |
| CC(=O)OC[C@H]1O[C@H](CC=NOC[C@@H](O)[C@H]2O[C@@H]3OC(C)(C)O[C@@H]3[C@H]2O)C=C[C@@H]1OC(C)=O | 0.583 |
